LGR2 inh = Drosophila LGR2 receptor signaling inhibition. HEK293 LGR2, CRE-luciferase, bursicon-stimulated, 4 h. inhibition, % at 9.99 µM. 0.35% of 380,000 active;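 active means drop in luminescence signal, shown as inhibition above about 50% in the replicate tests, limit read from the data, passing the limit was not always enough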;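 further: agonist challenge used bursicon conditioned medium at about half maximal strength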
SENP7 inh = SENP7 protease inhibition. Q9BQF6. inhibition, % at 5 µM. AID 434973. 1.5% of 330,000 active. recombinant SENP7, Z-RLRGG-aminoluciferin luminescence, 40 min;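 active means inhibition above about 50% at the single test dose, limit read from the data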
SENP8 block-1 = inhibitors of human SENP8 protease. Q96LD8. recombinant SENP8, Nedd8 substrate fluorescence. inhibition, % at 20 µM. 0.64% of 360,000 active. AID 602440; in the data active means inhibition mostly above about 40%, no sharp cut-off; inactive means mostly below about 27%
Target sequence (Q96LD8 whole entry, looked up): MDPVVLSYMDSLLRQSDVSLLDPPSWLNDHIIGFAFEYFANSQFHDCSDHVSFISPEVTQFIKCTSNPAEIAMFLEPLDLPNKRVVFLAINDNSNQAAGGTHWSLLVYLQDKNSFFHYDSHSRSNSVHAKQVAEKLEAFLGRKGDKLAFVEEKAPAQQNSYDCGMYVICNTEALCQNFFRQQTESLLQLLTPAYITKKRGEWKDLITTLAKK
SENP6 block = SENP6 protease inhibition; Q9GZR1; Recombinant SENP6 catalytic domain, aminoluciferin luminescence; inhibition, % at 10 µM; 1.8% of 330,000 active;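 active means inhibition above about 50% at the single tested dose, limit read from the data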
SENP8 block-2 = inhibitors of human SENP8 protease; purified SENP8, Z-RLRGG-aminoluciferin cleavage, luminescence; inhibition, % at 10 µM; 1.2% of 330,000 active; AID 2540; in the data active means inhibition above about 50%
HSP90 refold inh = blocks HSP90-mediated luciferase refolding in reticulocyte lysate | 0.91% of 290,000 active | AID 1789 | inhibition, % at 5.6 µM | Rabbit reticulocyte lysate, luciferase refolding luminescence, 3 h;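 active means inhibition above the screen-wide mean plus 3 SD, computed separately per campaign, cut at about 16% in these data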;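 further: inhibitors lower the luminescence because luciferase stays unfolded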
SENP8 confirm = human SENP8 inhibition, confirmed; shares compounds with SENP7 inh; Recombinant SENP8, Z-RLRGG-aminoluciferin luminescence, 60 min; inhibition, % at 12.5 µM; 40% of 6,200 active; AID 488912;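 active means mean inhibition across replicates above about 50%, limit read from the data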
SENP6 conf = confirmation of human SENP6 protease inhibitors. shares compounds with SENP7 inh. recombinant SENP6, Z-RLRGG-aminoluciferin luminescence. inhibition, % at 12.5 µM. 58% of 6,200 active. AID 488915
SENP7 confirm = confirmation of human SENP7 protease inhibitors | shares compounds with SENP7 inh | recombinant SENP7, Z-RLRGG-aminoluciferin luminescence, 40 min | inhibition, % at 12.5 µM | 69% of 6,200 active
Casp3 SENP sel = selectivity test for SENP inhibitors: human caspase-3 inhibition. shares compounds with SENP7 inh. purified caspase-3, Z-DEVD-aminoluciferin luminescence, 60 min. inhibition, % at 12.5 µM. 60% of 6,200 active. AID 488918;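 active means mean inhibition above about 50%, limit read from the data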
Target sequence (P42574 28-227 limits assumed): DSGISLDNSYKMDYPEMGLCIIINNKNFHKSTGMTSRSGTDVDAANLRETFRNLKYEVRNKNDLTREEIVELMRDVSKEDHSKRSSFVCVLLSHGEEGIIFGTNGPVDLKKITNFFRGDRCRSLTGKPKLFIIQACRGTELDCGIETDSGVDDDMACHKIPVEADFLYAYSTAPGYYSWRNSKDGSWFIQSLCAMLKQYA
SENP luc ctr = counter-screen for SENP inhibitors: luminescence interference | shares compounds with SENP7 inh | 39% of 6,200 active | inhibition, % at 12.5 µM | Pre-incubated SENP8/Z-RLRGG-aminoluciferin, luciferase luminescence interference;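 active means mean inhibition above about 50% when retested at one dose, limit read from the data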
Of the large screens only hits and unclear results are named; the others gave an inactive call (follow-up assays come after a bar, where shown). Rows were chosen to be rich in hits. Some 2.3% of all compounds tested hit in one or more screens of this group.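 How the source made its calls, unless noted: active means mean inhibition above about 50% in the one-dose retest (limit read from the data); inactive means the rest.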

Cc1ccc(S(=O)(=O)Nc2ccc(O)c(Sc3ncn[nH]3)c2)cc1	none
N/C(=N\OC(=O)c1ccco1)c1ccc(Br)cc1	SENP7 inh 76, SENP6 block 93, SENP8 block-2 74 (no result: LGR2 inh) | SENP8 confirm 84 | SENP6 conf 83 | SENP7 confirm 97 | Casp3 SENP sel 75 | SENP luc ctr 73
Cc1ccc(CCN2CC(C(=O)NCc3ccc4c(c3)OCO4)CC2=O)cc1 (stereo not drawn)	SENP6 block 67 | SENP8 confirm inactive | SENP6 conf inactive | SENP7 confirm inactive | Casp3 SENP sel inactive | SENP luc ctr inactive
Cc1nc2cc(NC(=O)Nc3cccc4ccccc34)ccc2n1C	SENP7 inh 80 | SENP8 confirm inactive | SENP6 conf inactive | SENP7 confirm 74 | Casp3 SENP sel 71 | SENP luc ctr inactive
CC1CCCC(NC(=O)COC(=O)c2ccc([N+](=O)[O-])s2)C1C (stereo not drawn)	SENP6 block 65, SENP8 block-2 63 (no result: HSP90 refold inh) | SENP8 confirm inactive | SENP6 conf 51 | SENP7 confirm inactive | Casp3 SENP sel inactive | SENP luc ctr inactive
Nc1nnc(-c2cccnc2)s1	none (no result: LGR2 inh)
O=C(COC(=O)CCC(=O)c1ccc(F)cc1)Nc1cccc(S(=O)(=O)N2CCCC2)c1	SENP6 block 88.5 | SENP8 confirm inactive | SENP6 conf inactive | SENP7 confirm inactive | Casp3 SENP sel inactive | SENP luc ctr inactive
Cc1ccccc1Nc1cc2ccccc2c(=O)[nH]1	SENP7 inh 95, SENP6 block 91, SENP8 block-2 97 (no result: LGR2 inh) | SENP8 confirm 92 | SENP6 conf 98 | SENP7 confirm 95 | Casp3 SENP sel 96 | SENP luc ctr inactive
O=C(N/N=C/c1ccccc1Cl)c1nc2ccc([N+](=O)[O-])cc2c(=O)[nH]1	SENP6 block 57, SENP8 block-2 75 | SENP8 confirm inactive | SENP6 conf 53 | SENP7 confirm inactive | Casp3 SENP sel 50 | SENP luc ctr inactive
CCc1noc2cc(-c3ccccc3)n(C)c(=O)c12	none (no result: SENP7 inh, SENP8 block-1, SENP6 block, SENP8 block-2, HSP90 refold inh)
CC(=O)Oc1ccc2nc(/C=C/c3ccccc3)oc(=O)c2c1	SENP7 inh 72, SENP8 block-2 77 | SENP8 confirm inactive | SENP6 conf inactive | SENP7 confirm inactive | Casp3 SENP sel 62 | SENP luc ctr 52
C=CCn1c(C)cc(C(=O)CN2C(=O)c3ccccc3S2(=O)=O)c1C	none (no result: LGR2 inh, HSP90 refold inh)
O/C(=C\c1ccc2ccccc2n1)c1ccncc1	SENP7 inh 96.9, SENP6 block 97.8, SENP8 block-2 90.4 (no result: HSP90 refold inh) | SENP8 confirm 93.9 | SENP6 conf 93.8 | SENP7 confirm 101.5 | Casp3 SENP sel 96.9 | SENP luc ctr 93.9
CCOc1ccc(NS(=O)(=O)c2ccc(OCC(=O)N3CCCC3)cc2)cc1	SENP7 inh 91.2 (no result: LGR2 inh) | SENP8 confirm inactive | SENP6 conf inactive | SENP7 confirm inactive | Casp3 SENP sel inactive | SENP luc ctr inactive
O=Nc1[nH]c(=O)c(/C=C(\O)c2ccccc2)nc1NO	SENP7 inh 58, SENP6 block 56 | SENP8 confirm 68 | SENP6 conf 64 | SENP7 confirm 86 | Casp3 SENP sel 93 | SENP luc ctr 70
CC=Cc1ccc2n(c1=O)C[C@@H]1[C@@H](CO)[C@H](C(=O)Nc3nccs3)N(C(=O)CC)[C@H]21 (mixture of isomers)	none (no result: SENP7 inh, SENP8 block-1, SENP6 block, SENP8 block-2, HSP90 refold inh)
O=C1/C(=C/c2ccc(F)cc2)CCC1C1CCCC1 (stereo not drawn)	SENP7 inh 62, SENP8 block-2 62 | SENP8 confirm inactive | SENP6 conf inactive | SENP7 confirm inactive | Casp3 SENP sel 54 | SENP luc ctr inactive

Assay outcomes (PubChem BioAssay)
